Results from ChEMBL document CHEMBL5308504, “Tm Shift (DSF) assay results for EUbOPEN Chemogenomics Library” (2023).
Where “and” joins values, the source holds several entries; their conditions need not be identical. Equal entries are not always repeated.

Key:
Conditions in all cases: Compound concentration 20.0 uM, Protein concentration 2.0 uM, Result type QC Liability
[1] = molecular target: Tyrosine-protein kinase ABL1 (Homo sapiens) (UniProt P00519)
[2] = molecular target: Cyclin-dependent kinase 2 (Homo sapiens) (UniProt P24941)
[3] = molecular target: Casein kinase I isoform delta (Homo sapiens) (UniProt P48730)
Casein kinase I isoform delta (Homo sapiens), sequence (P48730 whole entry, looked up, canonical isoform): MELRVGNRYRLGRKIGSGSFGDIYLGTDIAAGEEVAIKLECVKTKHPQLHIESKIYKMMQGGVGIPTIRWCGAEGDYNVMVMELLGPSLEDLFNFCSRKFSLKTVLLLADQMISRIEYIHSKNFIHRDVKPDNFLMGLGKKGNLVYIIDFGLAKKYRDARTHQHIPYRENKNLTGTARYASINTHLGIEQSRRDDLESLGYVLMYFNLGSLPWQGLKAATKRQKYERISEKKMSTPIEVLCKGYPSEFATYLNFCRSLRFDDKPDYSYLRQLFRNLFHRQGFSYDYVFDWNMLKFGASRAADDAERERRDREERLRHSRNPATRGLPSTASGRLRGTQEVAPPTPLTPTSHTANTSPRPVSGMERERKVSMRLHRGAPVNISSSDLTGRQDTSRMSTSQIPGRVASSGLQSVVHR

[4] = molecular target: Glycogen synthase kinase-3 beta (Homo sapiens) (UniProt P49841)
Glycogen synthase kinase-3 beta (Homo sapiens), sequence (P49841 whole entry, looked up): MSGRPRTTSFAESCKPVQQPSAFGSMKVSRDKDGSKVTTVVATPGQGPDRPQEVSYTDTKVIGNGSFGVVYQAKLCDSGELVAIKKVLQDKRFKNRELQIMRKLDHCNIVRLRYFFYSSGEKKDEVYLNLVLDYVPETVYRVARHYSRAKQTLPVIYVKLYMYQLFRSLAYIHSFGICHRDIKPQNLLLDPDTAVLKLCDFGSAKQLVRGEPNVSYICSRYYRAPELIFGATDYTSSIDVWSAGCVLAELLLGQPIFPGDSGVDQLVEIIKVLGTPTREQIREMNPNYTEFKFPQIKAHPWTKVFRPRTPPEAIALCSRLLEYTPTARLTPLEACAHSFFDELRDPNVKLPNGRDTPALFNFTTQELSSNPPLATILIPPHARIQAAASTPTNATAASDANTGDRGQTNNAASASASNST

[5] = molecular target: Mitogen-activated protein kinase 1 (Homo sapiens) (UniProt P28482)
Mitogen-activated protein kinase 1 (Homo sapiens), sequence (P28482 whole entry): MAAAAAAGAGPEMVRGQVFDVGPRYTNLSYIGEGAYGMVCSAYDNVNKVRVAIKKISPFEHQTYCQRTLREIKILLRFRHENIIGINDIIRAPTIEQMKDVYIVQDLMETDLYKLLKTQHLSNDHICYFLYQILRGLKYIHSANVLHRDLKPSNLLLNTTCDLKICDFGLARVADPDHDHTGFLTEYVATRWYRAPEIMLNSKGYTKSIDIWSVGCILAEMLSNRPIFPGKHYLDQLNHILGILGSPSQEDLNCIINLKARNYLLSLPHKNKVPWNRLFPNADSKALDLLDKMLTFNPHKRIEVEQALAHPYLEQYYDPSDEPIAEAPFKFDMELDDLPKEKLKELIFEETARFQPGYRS

[6] = molecular target: T1, Aurora kinase A (Homo sapiens) (UniProt O14965)
T1 sequence (whole entry): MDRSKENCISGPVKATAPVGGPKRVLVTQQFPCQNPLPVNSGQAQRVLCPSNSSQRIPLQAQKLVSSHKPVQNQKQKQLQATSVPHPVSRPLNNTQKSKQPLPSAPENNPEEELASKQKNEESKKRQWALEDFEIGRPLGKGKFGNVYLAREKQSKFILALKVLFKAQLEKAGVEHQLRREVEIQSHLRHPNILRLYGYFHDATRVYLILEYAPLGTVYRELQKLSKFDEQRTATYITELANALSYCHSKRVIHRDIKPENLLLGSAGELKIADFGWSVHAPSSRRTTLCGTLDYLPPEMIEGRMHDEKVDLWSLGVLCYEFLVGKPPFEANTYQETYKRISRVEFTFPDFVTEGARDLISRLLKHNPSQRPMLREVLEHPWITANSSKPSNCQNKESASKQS

Tyrosine-protein kinase ABL1 (Homo sapiens), sequence (P00519 whole entry): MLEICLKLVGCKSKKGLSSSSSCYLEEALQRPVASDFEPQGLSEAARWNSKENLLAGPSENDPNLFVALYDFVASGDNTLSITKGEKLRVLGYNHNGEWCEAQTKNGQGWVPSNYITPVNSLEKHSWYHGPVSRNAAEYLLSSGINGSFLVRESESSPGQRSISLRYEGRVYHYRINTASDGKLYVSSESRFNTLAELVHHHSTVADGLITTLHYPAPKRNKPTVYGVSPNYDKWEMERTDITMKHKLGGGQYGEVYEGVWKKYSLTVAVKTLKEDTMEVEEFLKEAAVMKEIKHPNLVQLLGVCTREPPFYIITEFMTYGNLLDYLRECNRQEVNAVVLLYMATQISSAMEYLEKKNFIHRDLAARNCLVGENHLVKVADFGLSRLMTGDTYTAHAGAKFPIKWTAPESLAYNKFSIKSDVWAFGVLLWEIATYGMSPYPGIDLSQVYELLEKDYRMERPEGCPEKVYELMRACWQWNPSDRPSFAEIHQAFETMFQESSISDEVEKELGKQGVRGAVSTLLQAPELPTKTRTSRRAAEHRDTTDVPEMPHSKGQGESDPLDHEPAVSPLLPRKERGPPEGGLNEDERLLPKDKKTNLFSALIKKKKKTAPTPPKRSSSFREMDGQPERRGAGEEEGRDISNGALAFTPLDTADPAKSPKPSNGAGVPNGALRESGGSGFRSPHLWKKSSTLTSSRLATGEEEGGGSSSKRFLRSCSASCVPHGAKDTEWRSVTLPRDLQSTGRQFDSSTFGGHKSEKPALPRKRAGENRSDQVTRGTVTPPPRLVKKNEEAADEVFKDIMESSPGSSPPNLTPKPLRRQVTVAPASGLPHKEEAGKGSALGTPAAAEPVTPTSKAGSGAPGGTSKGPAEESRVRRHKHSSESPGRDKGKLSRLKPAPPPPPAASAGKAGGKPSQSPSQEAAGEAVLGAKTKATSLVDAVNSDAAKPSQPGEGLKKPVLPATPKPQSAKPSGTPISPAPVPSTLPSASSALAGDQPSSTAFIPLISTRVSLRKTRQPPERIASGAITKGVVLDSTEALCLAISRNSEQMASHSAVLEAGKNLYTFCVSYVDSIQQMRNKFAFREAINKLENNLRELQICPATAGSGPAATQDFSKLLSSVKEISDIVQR

Row | Compound | ΔTm [1] | ΔTm [2] | ΔTm [3] | ΔTm [4] | ΔTm [5] | ΔTm [6]
1 | CN(CC(=O)Nc1ccc(F)c(F)c1F)C(=O)c1ccc2c(c1)OCCO2 | 0.3 °C | 0.89 °C | 0.08 °C | -0.75 °C | 0.49 °C | -0.17 °C
2 | CC(C)(C)OC(=O)CN1C(=O)c2c(OCC(=O)O)cccc2Oc2ccc(C(F)(F)F)cc21 | 0.48 °C | 0.55 °C | 0.4 °C | 1.17 °C | 0.51 °C | -0.28 °C
3 | CC1=C(C(=O)OCCO)[C@@H](c2ccc(C#N)cc2)NC(=O)N1c1cccc(C(F)(F)F)c1 | -0.45 °C | -0.38 °C | 0.44 °C | -0.19 °C | 0.15 °C | -0.11 °C
4 | COc1cc(C(=O)NC2CCN(C)CC2)ccc1Nc1ncc(C(F)(F)F)c(NCc2ccc(C)cc2N(C)S(C)(=O)=O)n1 | 0.73 °C | 0.29 °C | 1.1 °C | -0.29 °C | 3.52 °C | 5.17 °C
5 | NC(=O)c1sc2nc(N3CCC(NC[C@H](O)c4ccccn4)CC3)cc(C(F)(F)F)c2c1N | 1.22 °C | 1 °C | 1.86 °C | 0.72 °C | 0.39 °C | 1.06 °C
6 | COC1(C#Cc2ccc(Cl)c(-c3ncc4c(n3)-c3sc(NC(C)=O)nc3CC4)c2)CCN(C)CC1 | 0.87 °C | -0.1 °C | 1.14 °C | -0.95 °C | 0.03 °C | 0 °C
7 | C#Cc1cnc2[nH]cc(-c3cccc4c3CCN4C(=O)[C@@H]3CCCN3C#N)c2c1 | 5.17 °C | 1.31 °C | 2.51 °C | 2.99 °C | 0.55 °C | 4.94 °C
8 | CN(C)C/C=C/C(=O)Nc1cc2c(Nc3ccc(F)c(Cl)c3)ncnc2cc1OC[C@@H]1CCCO1 | 6.89 °C | -0.1 °C | 1.15 °C | 2.63 °C | -1.79 °C | 1.39 °C
9 | Cc1cc(-c2cnc(N)c3c(-c4ccc5scnc5c4)csc23)n(C)n1 | 7.77 °C | -0.21 °C | 0.67 °C | -0.81 °C | -0.07 °C | -0.03 °C
10 | O=C(N[C@H](Cc1ccccc1)C(=O)O)c1cccc(OCc2cccnc2)c1 | 0.31 °C | 1.19 °C | -0.02 °C | 0.45 °C | 0.21 °C | -0.05 °C
11 | CN1CCN(c2ccc(Nc3ncc4cc5n(c4n3)C3(CCCCC3)CNC5=O)nc2)CC1 | 0.17 °C | 0 °C | -0.03 °C | 0.02 °C | 0.18 °C | 0.38 °C
12 | CCn1c(-c2nonc2N)nc2cncc(C(=O)N3CC[C@H](N)C3)c21 | -0.16 °C | 0.25 °C | 0.4 °C | 6 °C | 0.69 °C | 0.77 °C
13 | CC(=O)c1c(C)c2cnc(Nc3ccc(N4CCNCC4)cn3)nc2n(C2CCCC2)c1=O | 0.35 °C and -0.02 °C | 1.06 °C and 0.93 °C | 0.19 °C and 0.01 °C | 0.23 °C and 0.63 °C | 0.09 °C and 0.31 °C | -0.85 °C and 0.31 °C
14 | N=C(N)NCCC[C@H](NC(=O)C(c1ccccc1)c1ccccc1)C(=O)NCc1ccc(CNC(N)=O)cc1 | -0.28 °C | 0.46 °C | 0.29 °C | -0.57 °C | 0.19 °C | 0.09 °C
15 | CN[C@@H](C)C(=O)N[C@H](C(=O)N1CCC[C@H]1C(=O)Nc1sc(-c2ncco2)nc1-c1ccccc1)C1CCCCC1 | 0.05 °C | -0.21 °C | -0.13 °C | -0.9 °C | 0.08 °C | -0.03 °C
16 | COCCOCn1c(S(C)(=O)=O)nc2c1c(=O)n(C)c(=O)n2C | 0.21 °C | 0.39 °C | -0.13 °C | -0.24 °C | -0.83 °C | 0.11 °C
17 | CC(C(=O)Nc1cc(C#N)ccc1CCCC(=O)O)c1ccc(F)c2ccccc12 (stereo unspecified) | 0.96 °C | 0.61 °C | 0.09 °C | 0.53 °C | -0.07 °C | -0.36 °C
18 | COc1cc(F)ccc1-c1cc(Nc2cc(CS(C)(=N)=O)ccn2)ncc1F (stereo unspecified) | 5.35 °C | 5.7 °C | 1.19 °C | 11 °C | 0.27 °C | 6.53 °C

Row | Compound | ΔTm [1] | ΔTm [2] | ΔTm [3] | ΔTm [4] | ΔTm [5] | ΔTm [6]
19 | C[C@@H](COCCC(=O)N1CCN(c2ncc(C(F)(F)F)cn2)CC1)Nc1cn[nH]c(=O)c1C(F)(F)F | 0.32 °C | 0.9 °C | -0.05 °C | -0.82 °C | 0.42 °C | -0.45 °C
20 | COc1cc2nc(C)nc(NC3(c4ccccc4)CC3)c2cc1OC | 0.57 °C | 0.41 °C | 0.15 °C | -0.3 °C | 0.33 °C | 0.65 °C
21 | COc1cc(C)c(S(=O)(=O)N(C)CCOCC(=O)N(C)[C@H]2CCC[C@@H](N3CCN(C)CC3)C2)c(C)c1 | -0.63 °C | 0.33 °C | 0.16 °C | -0.91 °C | -0.21 °C | -0.27 °C
22 | CCc1ccc(-c2ncn(CC3(F)CCN(C)CC3)c2-c2ccnc3[nH]ccc23)nc1 | 0.05 °C | 0.87 °C | 0.57 °C | -0.72 °C | 0.39 °C | -1.06 °C
23 | CC[C@@H](Nc1c(C#N)c(-c2ccc(-c3cccc(C)c3F)cc2)nc2cnccc12)C(=O)O | 1.07 °C | -0.82 °C | -0.63 °C | 0.06 °C | -0.07 °C | 5.1 °C
24 | Cn1cc(Nc2nccc(N3CC4CCC(C3)N4C(=O)[C@@H]3CC3(F)F)n2)cn1 | 1.98 °C | 2.84 °C | 0.33 °C | 0.6 °C | 0.56 °C | 8.08 °C
25 | O=C(Cc1ccccc1)Nc1nnc(N2C[C@H]3C[C@@H]2CN3c2cccnn2)s1 | 0.09 °C | 0.52 °C | -0.12 °C | -0.33 °C | 0.33 °C | -0.14 °C
26 | CCCCCNC(=O)N1CCC(CN(Cc2ccc(Cl)cc2)Cc2ccc([N+](=O)[O-])s2)C1 (stereo unspecified) | 0.03 °C | 0.81 °C | 0.7 °C | -1.49 °C | 0.03 °C | -0.9 °C
27 | O=C(O)Cc1cc(I)c(Oc2ccc(O)c(I)c2)c(I)c1 | -0.37 °C | 0.49 °C | 0.22 °C | -0.68 °C | -1.09 °C | 3.86 °C
28 | NCCCc1c(C(=O)O)[nH]c2ccc(C(=O)Nc3ccccc3)cc12 | 0.08 °C | 0.25 °C | 0.53 °C | -0.39 °C | 0.25 °C | -1.5 °C
29 | CCCCCCCN(CCc1ccc(SC(C)(C)C(=O)O)cc1)C(=O)Nc1ccc(F)cc1F | 0.48 °C | 0 °C | 0.48 °C | -1.12 °C | -0.08 °C | -1.93 °C
30 | C=CC(=O)Nc1cccc(C(=O)Nc2ccc(Nc3cc(-c4c(-c5ccc(F)cc5)nc(SC)n4C)ccn3)cc2)c1 | 2.33 °C | -0.01 °C | 3.17 °C | -0.32 °C | 0.35 °C | 1.08 °C
31 | CCN1C(=O)c2cc(C)ccc2N(C)c2ncccc21 | -0.36 °C | 0.32 °C | 0.14 °C | -0.36 °C | 0.23 °C | 0.08 °C
32 | CC(C)(C)c1cc(NC(=O)c2csc(Nc3ccccn3)n2)no1 | 1.84 °C | 0.49 °C | 0.84 °C | 0.22 °C | 0.57 °C | 1.27 °C
33 | Cc1cnc(Nc2ccc(C(=O)N3CCN(C)CC3)cc2)nc1N[C@@H]1CCC[C@@H]1C(N)=O | 5.89 °C | 6.47 °C | 0.27 °C | 3.07 °C | 1.68 °C | 14.7 °C
34 | COc1cc(-c2cc3ncccc3c(O[C@H](C)[C@H]3CNC(=O)C3)n2)cc(OC)c1OC | 3.69 °C and 3.1 °C | 0.94 °C | 3.55 °C and 2.97 °C | -0.33 °C and -0.99 °C | 1.84 °C and 1.51 °C | 9.58 °C and 8.08 °C
35 | CN1CCN(C(=O)c2ccc(N(C)c3ncc(C(F)(F)F)c(N[C@@H]4CCC[C@@H]4C(N)=O)n3)cc2)CC1 | -0.2 °C | 0.48 °C | 0.31 °C | 0.51 °C | 0.25 °C | -0.13 °C
36 | CC(=O)c1ccc2c(c1)/C(=C(/NC1CCN(C)CC1)c1ccc3c(c1)OCO3)C(=O)N2 | 0.16 °C | 4.87 °C | 2.46 °C | 15.5 °C | 0.57 °C | 0.78 °C
